Test results taken from PubChem BioAssay (NCI).
About 83,000 compounds went through this panel and 20% of them were active in at least one assay; those are over-represented in the sample as a whole.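 Each cell line was grown in a 96-well plate and treated with one concentration of compound for 48 hours. Values below 10 were considered active.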 A number with no mark means an inactive call. The source made the active and inactive calls.

Legend:
Experiment in all cases: NCI-60 one-dose screen, 48 h (100 = growth as untreated, 0 = no growth, -100 = all killed)
Conditions in all cases: 10 µM unless noted
SR leukemia = system: SR leukemia
RPMI-8226 leukemia = system: RPMI-8226 leukemia
OVCAR-8 ovarian = system: OVCAR-8 ovarian
OVCAR-5 ovarian = system: OVCAR-5 ovarian
OVCAR-4 ovarian = system: OVCAR-4 ovarian
SK-OV-3 ovarian = system: SK-OV-3 ovarian
IGROV1 ovarian = system: IGROV1 ovarian
OVCAR-3 ovarian = system: OVCAR-3 ovarian
HS 578T breast = system: HS 578T breast
NCI/ADR-RES ovarian = system: NCI/ADR-RES ovarian
T-47D breast = system: T-47D breast
BT-549 breast = system: BT-549 breast
MDA-MB-435 melanoma = system: MDA-MB-435 melanoma
SW-620 colon = system: SW-620 colon
MCF7 breast = system: MCF7 breast
HCT-116 colon = system: HCT-116 colon
HCC-2998 colon = system: HCC-2998 colon
KM12 colon = system: KM12 colon

| Structure (SMILES) | growth (SR leukemia) | growth (RPMI-8226 leukemia) | growth (OVCAR-8 ovarian) | growth (OVCAR-5 ovarian) | growth (OVCAR-4 ovarian) | growth (SK-OV-3 ovarian) | growth (IGROV1 ovarian) | growth (OVCAR-3 ovarian) | growth (HS 578T breast) | growth (NCI/ADR-RES ovarian) | growth (T-47D breast) | growth (BT-549 breast) | growth (MDA-MB-435 melanoma) | growth (SW-620 colon) | growth (MCF7 breast) | growth (HCT-116 colon) | growth (HCC-2998 colon) | growth (KM12 colon) |
| --- | --- | --- | --- | --- | --- | --- | --- | --- | --- | --- | --- | --- | --- | --- | --- | --- | --- | --- |
| CCC(=O)Oc1ccc(/C(=C(\C)c2ccccc2)c2ccc(OCCN(CC)CC)cc2)cc1 | 43.9% | 68.2% | 87.9% | 91.7% | 87.5% | 91.4% | 92.7% | 97.8% | 51.9% | 93% | 43.8% | 86.3% | 76.1% | 79.4% | 37.9% | 62.1% | 103% | 80.3% |
| CCCCNc1ccc2c3c1cccc3c(=O)n1c3ccccc3nc21 | 15.6% | 80.5% | 106% | 110% | 85.8% | 96.4% | 41.8% | 95.3% | 93.1% | 91.3% | 35.7% | 98.2% | 111% | 86.4% | 10.3% | 86.7% | 74% | 77.7% |
| CCCCCC(=O)N(CCCC)CCCC | 95.5% | 93.8% | 102% | 103% | 84.6% | 93.7% | 113% | 120% | 109% | 111% | 109% | 102% | 89.4% | 117% | 123% | 108% | 111% | 109% |
| Cc1ccc(Nc2c(C(N)=O)cnc3ccc(-c4csc(N)n4)cc23)cc1 | 94.8% | 100% | 101% | 99.6% | 87% | 108% | 89.3% | 108% | 92.9% | 96.4% | 96.7% | 96.4% | 102% | 97% | 92.4% | 93.5% | 100% | 95.6% |
| CCOC(=O)c1ccc2c(c1)nc(/C=C/c1ccc(Cl)cc1)n2-c1cc(C(C)(C)C)[nH]n1 | 52.2% | 52.3% | 38.5% | 110% | 38.3% | 43.3% | 15.4% | 22.2% | 51.3% | 68% | 56.2% | 57.4% | 62.7% | 64.9% | 42.4% | 52% | 88.4% | 54% |
| C=C1CC2(OC1=O)C(=O)N(CCCCCCCCCCCCN1C(=O)C3(CC(=C)C(=O)O3)c3ccccc31)c1ccccc12 (stereo unspecified) | 2.62% (active) | 3.98% (active) | 57% | 99.9% | 88.9% | 105% | 64.8% | 66.8% | 91.1% | 83.2% | 64.8% | 84% | 73.1% | 26.1% | 38% | 61.3% | 92.8% | 93.6% |
| O=C(Nc1ccc(CN2CCOCC2)cc1)c1[nH]ncc1Nc1ncnc2sccc12 | -4.39% (active) | -3.98% (active) | 11.6% | 16.1% | 13.6% | 33% | 16.7% | -15.7% (active) | -2.92% (active) | 4.5% (active) | 17.5% | -8.71% (active) | 18.1% | 5.35% (active) | 8.76% (active) | 6.07% (active) | -9.48% (active) | 0.0776% (active) |
| Nc1ccc2c(c1)C(=O)NC2=O | 40.7% | 84.1% | 106% | 92.8% | 82.8% | 100% | 113% | 105% | 93.5% | 95.2% | 93.5% | 117% | 92.2% | 94.8% | 96.5% | 97.8% | 95.2% | 98.8% |
| Nc1c(C(=O)Nc2cccc3c2OCCO3)sc2nc3c(cc12)CN(Cc1ccccc1)CC3 | 35.5% | 77.5% | 87.7% | 95.3% | 74.5% | 89.2% | 60.7% | 26.7% | 66% | 53% | 68.2% | 69.7% | 6.47% (active) | 47.6% | 28.3% | 45.4% | 101% | 59.4% |
| COc1ccc(-c2c(C)noc2-c2ccc(O)cc2O)cc1 | 31.1% | 50.7% | 99.9% | 112% | 76.4% | 94.1% | 87% | 80.5% | 106% | 94.6% | 86.9% | 112% | 87.1% | 69.5% | 67.6% | 77.9% | 111% | 64.4% |
| O=C(C[C@@H](C(=O)NCc1cccc(C(F)(F)F)c1)N1C(=O)[C@@H](N2C(=O)OC[C@@H]2c2ccccc2)[C@H]1/C=C/c1ccccc1)NC1CCN(Cc2ccccc2)CC1 | -23.3% (active) | -13.7% (active) | 83.7% | 104% | 66.1% | 81.1% | 75% | 65.6% | 73.3% | 69.8% | 50.8% | 74.2% | 66.8% | 59.8% | 7.27% (active) | 30.4% | 59.9% | 59.4% |
| CNc1nc(C)c(-c2nc(Nc3cccc(S(N)(=O)=O)c3)ncc2F)s1 | -18.5% (active) | 2.6% (active) | 8.76% (active) | 3.14% (active) | 29.2% | 8.56% (active) | 4.94% (active) | 10.2% | 3.64% (active) | 5.57% (active) | -2.75% (active) | -17.1% (active) | 17.6% | 8% (active) | 1.33% (active) | 5.28% (active) | 2.96% (active) | 5.25% (active) |
| COc1ccc(-c2cc(=O)[nH]c3c(OC)c4ccccc4c(OC)c23)cc1 | -14% (active) | 4.21% (active) | 33.3% | 36.3% | 30.8% | 2.24% (active) | 32.8% | -43.2% (active) | -6.69% (active) | 3.17% (active) | 31.6% | 26% | -28.9% (active) | 19.6% | 13.4% | 12.1% | 0.772% (active) | 2.11% (active) |
| CC1(C)CC(C(=O)OCCCCCCCCCCC[P+](c2ccccc2)(c2ccccc2)c2ccccc2)C(C)(C)N1O (stereo unspecified) | -58.4% (active) | -43.8% (active) | -39% (active) | -62.9% (active) | -31.5% (active) | -19.5% (active) | -58.7% (active) | -95.9% (active) | -44% (active) | 14.6% | -54.3% (active) | -42.1% (active) | -70.3% (active) | -81% (active) | -80.6% (active) | -8.91% (active) | -84.9% (active) | -94.6% (active) |
| c1c2c(cc3c1OCO3)Cc1cc3c(cc1Cc1cc4c(cc1C2)OCO4)OCO3 | 91.9% | 111% | 101% | 102% | 98.3% | 101% | 104% | 123% | 104% | 113% | 108% | 113% | 105% | 109% | 90.8% | 115% | 112% | 126% |
| c1ccc2c(Nc3cccc4ccccc34)cccc2c1 | 31.6% | 68.3% | 65.7% | 103% | 86% | 59.5% | 56.8% | 43.8% | 62.6% | 29.8% | 65.2% | 62.8% | -27.7% (active) | 19% | 43.9% | 30.3% | 78.4% | 33.6% |
| CCOC(=O)c1c2ncccc2n2c(=O)n(-c3ccc(Cl)cc3)nnc12 | 91.4% | 92.8% | 57.1% | 67.7% | 84.6% | 92.2% | 85.6% | 95.2% | 93.9% | 59.8% | 61.1% | 43.6% | 49.7% | 105% | 76.6% | 86.9% | 90.3% | 70.7% |
